As usually defined, the AC50 is the concentration at which the activity in the assay is half-maximal.

The record followed here is PubChem BioAssay (EPA / NIEHS).

Assay [1] concerns the target Androgen Receptor/SRC-1 Co-activator, AR (gene 367) (UniProt P10275). In words: OT_AR_ARSRC1_0480: Odyssey Thera (OT) 8-hour HEK293T Protein-Complementation Assay for Androgen Receptor/SRC-1 Co-activator (AID 2283354).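 Also: hits raise the complementation signal above DMSO so AC50 marks enhancers.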 The method in brief: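 HEK293T cells stably expressing AR and SRC-1 fused to Venus YFP fragments, imaged 8 h after dosing. Complementation fluorescence scored as nuclear/cytoplasmic ratio at 488 nm in at least 400 cells per image; gain fitted versus DMSO.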

For assay [2], the target named is rat Mineralocorticoid Receptor (MR), Nr3c2 (gene 25672) (UniProt P22199). In words: NVS_NR_rMR: NovaScreen (NVS) Nuclear Receptor Binding Assay for rat Mineralocorticoid Receptor (MR) (AID 2283355). The method in brief:
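Cell-free radioligand binding to mineralocorticoid receptor from adrenalectomized rat brain supernatant, scintillation counting after 24 h. Primary screen in duplicate at 25 uM; actives retested in concentration series. Loss of specific binding versus DMSO.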

Assay [3] concerns the target Retinoic acid receptor alpha (Homo sapiens) (UniProt P10276). In words: NVS_NR_hRAR_Antagonist: NovaScreen (NVS) Nuclear Receptor Binding Assay for human Retinoic Acid Alpha Receptor Antagonism (RAR) (AID 2283358). The method in brief:
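Cell-free TR-FRET binding assay with extracted human RARalpha in antagonist mode, read 2 h after dosing. Loss of signal was fitted relative to DMSO; the primary screen used 25 uM in duplicate, with concentration series on follow-up.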

Assay [4] has the same target. In words: NVS_NR_hRARa_Agonist: NovaScreen (NVS) Nuclear Receptor Binding Assay for human Retinoic Acid Alpha Receptor Agonism (RAR) (AID 2283361). In a few lines:
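Cell-free TR-FRET binding readout with extracted receptor protein, read 2 hours after dosing; gain-of-signal fitted relative to DMSO. Screened in duplicate at 25 uM, actives then run in concentration-response.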

Assay [5] has as its target Estrogen receptor beta (Homo sapiens) (UniProt Q92731). In words: OT_ER_ERbERb_0480: Odyssey Thera (OT) 8-hour HEK293T Protein-Complementation Assay for Estrogen Receptor-beta/-beta Homodimer (AID 2283357).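 Also: active means signal gain over DMSO baseline.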 In a few lines:
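Fluorescence intensity, nuclear for agonists and nuclear plus cytoplasmic for antagonists, was quantified by laser scanning cytometry versus vehicle after 8 h treatment. The cells were HEK293T stably carrying ER beta LBD fragment-complementation partners.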

Assay [6] concerns the target Androgen Receptor/SRC-1 Co-activator, AR (gene 367) (UniProt P10275). The experiment in a line: OT_AR_ARSRC1_0960: Odyssey Thera (OT) 16-hour HEK293T Protein-Complementation Assay for Androgen Receptor/SRC-1 Co-activator (AID 2283353).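 Also: actives raise the signal above DMSO so potency reflects increased AR and SRC-1 complex.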 The method in brief: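 HEK293T cells stably expressing AR and SRC-1 fused to Venus YFP fragments, imaged 16 h after dosing. Nuclear/cytoplasmic fluorescence ratio at 488 nm from at least 400 cells per image; gain of signal relative to DMSO.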

Assay [7] has as its target PGR (gene 5241) (UniProt P06401). The experiment in a line: NVS_NR_hPR: NovaScreen (NVS) Nuclear Receptor Binding Assay for human Progestron Receptor (PR) (AID 2283360).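 Also: active means loss of bound radioligand signal versus DMSO baseline.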 The method in brief:
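T47D-derived receptor preparation, cell-free, with tritiated or iodinated radioligand displacement measured by scintillation 18 h post-dosing. Single 25 uM duplicate screen, then concentration series; signal loss relative to DMSO.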

Assay [8] deals with rat Androgen Receptor (AR), Ar (gene 24208) (UniProt P15207). In words: NVS_NR_rAR: NovaScreen (NVS) Nuclear Receptor Binding Assay for rat Androgen Receptor (AR) (AID 2283366). In a few lines: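 Cell-free radioligand binding on extracts of prostate from testosterone-pretreated rats, read by filter-based scintillation counting 18 h after dosing. Loss of bound signal fitted positively versus DMSO; primary screen in duplicate at 25 uM, actives followed up in concentration series.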
Chain of rat Androgen Receptor (AR), Ar (gene 24208) (P15207 whole entry, looked up): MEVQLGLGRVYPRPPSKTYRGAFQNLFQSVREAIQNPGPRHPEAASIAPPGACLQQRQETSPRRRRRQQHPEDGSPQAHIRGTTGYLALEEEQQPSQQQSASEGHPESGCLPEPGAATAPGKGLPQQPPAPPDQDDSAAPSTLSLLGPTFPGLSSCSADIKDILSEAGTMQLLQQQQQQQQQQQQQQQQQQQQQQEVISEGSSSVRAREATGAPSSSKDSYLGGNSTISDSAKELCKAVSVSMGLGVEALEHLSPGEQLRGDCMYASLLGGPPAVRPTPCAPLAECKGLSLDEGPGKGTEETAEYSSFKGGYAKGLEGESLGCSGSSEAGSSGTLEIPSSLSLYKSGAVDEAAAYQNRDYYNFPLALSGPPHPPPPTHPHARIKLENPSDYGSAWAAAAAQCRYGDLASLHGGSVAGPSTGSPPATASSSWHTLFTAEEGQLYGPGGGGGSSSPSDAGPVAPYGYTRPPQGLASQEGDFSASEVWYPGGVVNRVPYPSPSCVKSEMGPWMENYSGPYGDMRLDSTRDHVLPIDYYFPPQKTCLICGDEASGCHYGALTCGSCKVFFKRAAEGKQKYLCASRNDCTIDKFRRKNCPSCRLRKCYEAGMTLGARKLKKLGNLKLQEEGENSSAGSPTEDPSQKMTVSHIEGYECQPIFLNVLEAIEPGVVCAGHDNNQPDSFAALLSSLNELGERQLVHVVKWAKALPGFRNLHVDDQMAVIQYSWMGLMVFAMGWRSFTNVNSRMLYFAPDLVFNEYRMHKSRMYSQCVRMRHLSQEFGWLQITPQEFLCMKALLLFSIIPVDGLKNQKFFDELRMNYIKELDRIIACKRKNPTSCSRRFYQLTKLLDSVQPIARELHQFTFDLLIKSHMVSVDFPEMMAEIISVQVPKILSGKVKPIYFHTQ

The target of assay [9] is Peroxisome proliferator-activated receptor gamma (Homo sapiens) (UniProt P37231). The experiment in a line: NVS_NR_hPPARg: NovaScreen (NVS) Nuclear Receptor Binding Assay for human Peroxisome Proliferator-activated Receptor gamma (PPARg) (AID 2283370). In a few lines:
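Fluorescence polarization readout of ligand binding to extracted human PPARg, measured at 2 h. Duplicate single-point screen at 25 uM, then concentration-series retesting; activity defined as signal loss versus DMSO.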

The target in assay [10] is Nuclear receptor subfamily 1 group I member 2 (Homo sapiens) (UniProt O75469). In words: NVS_NR_hPXR: NovaScreen (NVS) Nuclear Receptor Binding Assay for human Pregnane X Receptor (PXR) (AID 2283365).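 Also: a drop in FRET signal versus DMSO baseline means the compound binds.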 In a few lines: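 Human PXR binding measured by TR-FRET in a cell-free format, 2 h exposure. Single-concentration duplicates at 25 uM preceded concentration-response retests of actives; endpoint fitted positively relative to DMSO, loss of signal indicating binding.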

Assay [11] concerns the target human Peroxisome Proliferator-activated Receptor alpha (PPARa), PPARA (gene 5465) (UniProt Q07869). The experiment in a line: NVS_NR_hPPARa: NovaScreen (NVS) Nuclear Receptor Binding Assay for human Peroxisome Proliferator-activated Receptor alpha (PPARa) (AID 2283359).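 Also: activity means loss of TR-FRET signal versus DMSO baseline.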 The method in brief: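 Cell-free TR-FRET binding assay with extracted PPARα protein, read 1 h after dosing. Primary screen in duplicate at 25 uM, with actives retested in concentration series. Loss of signal versus DMSO.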

The target of assay [12] is Glucocorticoid receptor (Homo sapiens) (UniProt P04150). In words: NVS_NR_hGR: NovaScreen (NVS) Nuclear Receptor Binding Assay for human Glucocorticoid Receptor (GR) (AID 2283363).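 Also: activity is loss of specific radioligand binding signal relative to DMSO.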 In a few lines:
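Cell-free radioligand displacement assay on extracted human GR, read 16 h after dosing by filter-based scintillation counting. Screened in duplicate at 25 uM, then concentration series for actives; loss of signal versus DMSO baseline.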

Assay [13] deals with human Adenosine Transporter (Adot), SLC29A1 (gene 2030) (UniProt Q99808). The experiment in a line: NVS_TR_hAdoT: NovaScreen (NVS) Transporter Assay for human Adenosine Transporter (Adot) (AID 2283368). In a few lines:
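U937-derived membranes, cell-free radioligand binding, filter scintillation 1 h after dosing. 25 uM duplicate screen; hits (e.g. 30% inhibition) run in concentration-response up to 50 uM; loss of signal versus DMSO.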

Assay [14] relates to guinea pig Dopamine Transporter (DAT), gene 100714898. In words: NVS_TR_gDAT: NovaScreen (NVS) Transporter Assay for guinea pig Dopamine Transporter (DAT) (AID 2283369).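 Also: active compounds lower bound radioligand signal relative to DMSO.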 In a few lines:
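Radioligand displacement on membranes from guinea pig striatum, 2 h exposure, bound label counted by filtration and scintillation. Tested at 25 uM in duplicate, then actives in concentration series to 50 uM; DMSO as negative control.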

SMILES strings stand for the structures. Records with an inconclusive call do not appear. The source made the active and inactive calls. The calls were made as follows: active = hit-call score of the fitted dose curve at least 0.9, where 1 is the maximum; inconclusive = response in the unintended direction; inactive = score below 0.9.

Chain of Androgen Receptor/SRC-1 Co-activator, AR (gene 367) (P10275 whole entry, looked up, the tested form may be a part): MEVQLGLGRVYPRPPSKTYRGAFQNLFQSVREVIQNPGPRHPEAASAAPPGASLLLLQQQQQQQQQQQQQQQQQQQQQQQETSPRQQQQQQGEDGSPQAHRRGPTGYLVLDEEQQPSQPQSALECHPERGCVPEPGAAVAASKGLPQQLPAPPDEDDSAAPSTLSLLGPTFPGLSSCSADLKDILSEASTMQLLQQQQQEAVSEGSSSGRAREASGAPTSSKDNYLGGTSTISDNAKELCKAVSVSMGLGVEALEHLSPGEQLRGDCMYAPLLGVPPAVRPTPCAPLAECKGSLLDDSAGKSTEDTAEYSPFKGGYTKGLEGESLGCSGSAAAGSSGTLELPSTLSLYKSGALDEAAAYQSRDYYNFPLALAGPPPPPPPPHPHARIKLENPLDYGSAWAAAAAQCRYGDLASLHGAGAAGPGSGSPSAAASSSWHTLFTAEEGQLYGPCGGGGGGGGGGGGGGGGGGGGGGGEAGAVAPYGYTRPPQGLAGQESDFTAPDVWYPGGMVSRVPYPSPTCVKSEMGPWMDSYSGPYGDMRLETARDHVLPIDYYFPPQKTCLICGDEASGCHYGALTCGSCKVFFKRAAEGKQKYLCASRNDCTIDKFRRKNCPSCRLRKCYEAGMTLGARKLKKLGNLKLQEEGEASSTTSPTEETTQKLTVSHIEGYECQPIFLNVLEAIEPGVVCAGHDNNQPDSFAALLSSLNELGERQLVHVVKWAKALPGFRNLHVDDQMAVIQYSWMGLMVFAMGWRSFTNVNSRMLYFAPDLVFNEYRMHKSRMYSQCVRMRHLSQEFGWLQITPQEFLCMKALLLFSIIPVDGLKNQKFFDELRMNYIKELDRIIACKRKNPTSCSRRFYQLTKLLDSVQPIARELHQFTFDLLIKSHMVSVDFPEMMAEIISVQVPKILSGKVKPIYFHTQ
Chain of Peroxisome proliferator-activated receptor gamma (Homo sapiens) (P37231 whole entry, looked up): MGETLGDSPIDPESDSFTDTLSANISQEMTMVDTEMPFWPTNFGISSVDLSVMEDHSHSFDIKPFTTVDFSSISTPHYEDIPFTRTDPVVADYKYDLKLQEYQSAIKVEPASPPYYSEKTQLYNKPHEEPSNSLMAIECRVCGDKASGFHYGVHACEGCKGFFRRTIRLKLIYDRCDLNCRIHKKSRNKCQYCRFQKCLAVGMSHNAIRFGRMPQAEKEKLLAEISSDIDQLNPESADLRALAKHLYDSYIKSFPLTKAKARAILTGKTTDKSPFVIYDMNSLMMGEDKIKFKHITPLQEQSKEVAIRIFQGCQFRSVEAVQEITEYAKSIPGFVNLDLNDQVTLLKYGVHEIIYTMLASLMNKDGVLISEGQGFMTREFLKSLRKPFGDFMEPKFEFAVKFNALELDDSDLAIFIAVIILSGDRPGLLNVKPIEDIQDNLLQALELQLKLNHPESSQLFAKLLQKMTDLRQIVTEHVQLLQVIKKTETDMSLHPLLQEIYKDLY
Chain of Estrogen receptor beta (Homo sapiens) (Q92731 whole entry, looked up, the tested form may be a part): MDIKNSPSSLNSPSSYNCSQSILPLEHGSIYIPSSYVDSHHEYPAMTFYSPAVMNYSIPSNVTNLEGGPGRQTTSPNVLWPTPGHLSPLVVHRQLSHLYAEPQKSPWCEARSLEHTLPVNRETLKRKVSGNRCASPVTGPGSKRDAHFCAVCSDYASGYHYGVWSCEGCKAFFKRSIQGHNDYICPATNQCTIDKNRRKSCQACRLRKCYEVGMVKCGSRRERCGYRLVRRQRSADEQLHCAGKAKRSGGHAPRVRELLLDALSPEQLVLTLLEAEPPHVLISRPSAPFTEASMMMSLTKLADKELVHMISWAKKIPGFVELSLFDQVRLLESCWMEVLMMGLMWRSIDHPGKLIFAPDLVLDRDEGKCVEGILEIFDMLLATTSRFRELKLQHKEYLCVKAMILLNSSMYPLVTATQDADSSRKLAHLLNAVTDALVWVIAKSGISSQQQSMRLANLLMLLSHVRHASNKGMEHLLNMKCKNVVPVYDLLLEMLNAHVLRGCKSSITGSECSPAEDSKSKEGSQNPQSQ
Chain of Retinoic acid receptor alpha (Homo sapiens) (P10276 whole entry, looked up): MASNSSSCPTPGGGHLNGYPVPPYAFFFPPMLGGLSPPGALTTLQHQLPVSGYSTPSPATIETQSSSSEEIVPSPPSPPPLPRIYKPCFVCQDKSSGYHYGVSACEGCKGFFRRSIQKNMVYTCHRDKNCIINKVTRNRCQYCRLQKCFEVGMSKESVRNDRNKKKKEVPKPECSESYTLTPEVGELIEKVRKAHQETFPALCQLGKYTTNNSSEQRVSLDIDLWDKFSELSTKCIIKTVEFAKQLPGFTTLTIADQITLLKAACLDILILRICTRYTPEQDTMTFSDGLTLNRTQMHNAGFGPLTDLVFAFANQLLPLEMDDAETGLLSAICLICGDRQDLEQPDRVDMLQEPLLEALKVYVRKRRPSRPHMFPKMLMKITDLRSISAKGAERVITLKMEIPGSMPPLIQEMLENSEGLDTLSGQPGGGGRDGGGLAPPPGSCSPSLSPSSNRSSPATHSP
Chain of human Peroxisome Proliferator-activated Receptor alpha (PPARa), PPARA (gene 5465) (Q07869 whole entry, looked up): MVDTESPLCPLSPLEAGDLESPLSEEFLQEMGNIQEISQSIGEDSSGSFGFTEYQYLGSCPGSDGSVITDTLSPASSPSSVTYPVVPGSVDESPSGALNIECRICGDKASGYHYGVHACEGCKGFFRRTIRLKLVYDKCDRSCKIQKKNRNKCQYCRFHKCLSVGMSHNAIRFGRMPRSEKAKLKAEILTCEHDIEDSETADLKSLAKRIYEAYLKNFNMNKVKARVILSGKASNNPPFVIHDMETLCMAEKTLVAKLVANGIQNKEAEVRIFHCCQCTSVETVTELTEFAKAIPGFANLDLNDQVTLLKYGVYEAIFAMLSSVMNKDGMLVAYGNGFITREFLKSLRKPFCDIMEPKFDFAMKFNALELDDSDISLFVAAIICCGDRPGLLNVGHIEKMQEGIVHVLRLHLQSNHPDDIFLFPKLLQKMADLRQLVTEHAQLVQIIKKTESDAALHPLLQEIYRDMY
Chain of Glucocorticoid receptor (Homo sapiens) (P04150 whole entry, looked up): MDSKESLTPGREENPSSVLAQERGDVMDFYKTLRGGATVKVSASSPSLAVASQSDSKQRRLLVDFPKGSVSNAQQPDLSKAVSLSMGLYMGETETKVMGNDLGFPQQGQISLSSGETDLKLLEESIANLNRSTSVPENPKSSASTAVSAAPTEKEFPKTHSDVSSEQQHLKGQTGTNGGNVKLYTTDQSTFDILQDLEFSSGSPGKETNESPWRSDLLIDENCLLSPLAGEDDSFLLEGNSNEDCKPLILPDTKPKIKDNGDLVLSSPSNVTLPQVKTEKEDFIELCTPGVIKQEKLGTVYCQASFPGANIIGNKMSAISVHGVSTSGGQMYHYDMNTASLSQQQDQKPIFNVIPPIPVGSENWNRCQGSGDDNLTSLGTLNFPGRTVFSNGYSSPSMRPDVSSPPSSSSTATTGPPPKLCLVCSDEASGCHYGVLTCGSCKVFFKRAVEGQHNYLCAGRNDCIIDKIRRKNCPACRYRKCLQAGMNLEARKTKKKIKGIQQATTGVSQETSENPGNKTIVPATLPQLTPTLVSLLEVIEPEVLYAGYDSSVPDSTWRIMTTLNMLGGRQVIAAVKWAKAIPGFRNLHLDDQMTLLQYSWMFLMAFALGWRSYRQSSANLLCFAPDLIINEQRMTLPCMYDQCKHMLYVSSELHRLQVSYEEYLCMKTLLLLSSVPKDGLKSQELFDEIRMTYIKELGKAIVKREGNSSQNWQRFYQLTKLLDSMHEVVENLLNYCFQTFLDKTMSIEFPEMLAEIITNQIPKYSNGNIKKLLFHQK
Chain of human Adenosine Transporter (Adot), SLC29A1 (gene 2030) (Q99808 whole entry, looked up): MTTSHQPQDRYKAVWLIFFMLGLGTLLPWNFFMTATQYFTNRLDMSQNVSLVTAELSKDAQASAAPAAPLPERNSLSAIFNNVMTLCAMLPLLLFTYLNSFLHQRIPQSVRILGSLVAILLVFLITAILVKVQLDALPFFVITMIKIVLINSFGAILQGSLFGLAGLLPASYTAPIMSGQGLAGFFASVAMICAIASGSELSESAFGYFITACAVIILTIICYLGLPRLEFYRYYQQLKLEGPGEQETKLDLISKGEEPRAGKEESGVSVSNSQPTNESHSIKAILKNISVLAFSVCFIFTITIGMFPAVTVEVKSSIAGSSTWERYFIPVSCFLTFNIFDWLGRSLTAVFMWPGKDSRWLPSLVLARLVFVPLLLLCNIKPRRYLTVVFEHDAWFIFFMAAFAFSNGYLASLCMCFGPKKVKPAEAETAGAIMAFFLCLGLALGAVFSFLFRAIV

As to `CC(C)=CCCC(C)CCO` (stereo unspecified), the compound was called inactive in assay [1].
`CNS(=O)(=O)c1cc(C(=O)N2CCC(CCN3C4CCC3CC(n3c(C)nc5ccccc53)C4)(c3cccc(F)c3)CC2)c(Cl)cc1F` (stereo unspecified): the AC50 in assay [1] was 32 µM (active).
On to `O=P(OC(CCl)CCl)(OC(CCl)CCl)OC(CCl)CCl`, for which the compound was called inactive in assay [2].
As to `O=C(O)c1cccc(Oc2ccccc2)c1`, the compound was classed as inactive in assay [3].
On to `CCn1nc(Cc2ccccc2)cc1C1CCN(C[C@H]2C[C@H](N(C)[C@@H](C(=O)O)C(C)C)C[C@@H]2c2cccc(F)c2)CC1`, for which the outcome in [3] was inactive.
For the compound `CC[C@H]1CC[C@H](NCc2cc3c(cc2OC)[C@H]2C[C@H]2C(=O)N3C)[C@H](c2ccccc2)N1`, the result in assay [4] was inactive.
For the compound `CC(O)CN(CCN(CC(C)O)CC(C)O)CC(C)O` (stereo unspecified), the call in assay [5] was inactive.
On to `O=C(O)c1cccc(N(Cc2cccnc2)c2ccc(OC(F)F)c(OC(F)F)c2)c1`, for which the AC50 in assay [6] was 37.1 µM (active); in assay [7] it was 4.96 µM (active); in assay [9] it was 25 µM (active). The outcome in assay [1], in [5] and in assay [8] was inactive.
As to `C1=CCCC=CCCC=CCC1`, in assay [5], the outcome was inactive.
Consider `CCOC(=O)CC(CC(=O)OCC)(OC(C)=O)C(=O)OCC`, for which the result in assay [5] was inactive.
For the compound `CC1(C)C(=O)N(Br)C(=O)N1Br`, the compound was called inactive in [6], in [1], in assay [5], in [10] and in assay [9].
Regarding `CC(=O)OC[C@H]1O[C@@](COC(C)=O)(O[C@H]2O[C@H](COC(C)=O)[C@@H](OC(C)=O)[C@H](OC(C)=O)[C@H]2OC(C)=O)[C@@H](OC(C)=O)[C@@H]1OC(C)=O`, the compound was classed as inactive in assay [5].
Regarding `CCOCCOCCOCCO`, in assay [5], the compound was called inactive.
For `CCOc1cccc(-n2cc(C(=O)N3CCN(c4cc(C(=O)O)c5ccccc5c4)CC3)nc2-c2ccc(C)cc2)c1`, the AC50 in assay [6] was 23.9 µM (active); in [4], 16.2 µM (active); in assay [12], 14.6 µM (active); in assay [8], 13.5 µM (active); in assay [13], 14.8 µM (active); in assay [14], 23.8 µM (active). Further, the result in [1], in assay [5], in assay [11] and in assay [9] was inactive.
With `COCCOc1cc2cc(C(=O)NC3CCN(C(C)C)CC3)n(CC(=O)Nc3ccc(Cl)cn3)c2cn1`, the result in [5] was inactive.
Take `CCCCCCc1ccc(O)cc1O`: the concentration at half-maximal activity (AC50) in assay [6] is 92.3 µM (active); in assay [1] it was 77.9 µM (active); in assay [12], 33.7 µM (active); in assay [9], 25 µM (active). The outcome in assay [11] and in assay [13] was inactive.
For the compound `O=C1CCC(N2C(=O)c3ccccc3C2=O)C(=O)N1` (stereo unspecified), the call in assay [5] was inactive.
`Nc1nc2ncc(CNc3ccc(C(=O)N[C@@H](CCC(=O)O)C(=O)O)cc3)nc2c(=O)[nH]1`: the outcome in assay [6], in assay [1] and in assay [5] was inactive. For the same compound, the AC50 in assay [4] is 15.8 µM (active).
On to `CCNc1ccccc1`, for which the compound was called inactive in assay [6], in assay [1] and in assay [5].
In the case of `O=C(CCCCCCCCc1cccnc1)N1CCC(C=C(c2ccccc2)c2ccccc2)CC1`, the AC50 in assay [6] is 27.5 µM (active). Besides, the outcome in assay [1], in assay [5] and in assay [3] was inactive.
